According to the supplement of paper PMC6763611:

System: Plasmodium falciparum NF54
Assay: growth inhibition relative to untreated control; higher = more inhibition
Settings: 72 h
Outline: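 Ring-stage P. falciparum NF54 parasites at 1% hematocrit and 1% parasitemia were dispensed at 100 μL/well into dark 96-well half-area plates and given a single dose of test compound at 5 μM or 1 μM for 72 h at 37 °C. Incubation took place in minimal RPMI, either alone or supplemented with the chorismate end-products folate (2.2 μM), pABA (7.3 μM), pHBA (7.3 μM), tyrosine (111 μM), phenylalanine (90 μM) and tryptophan. Growth inhibition was determined with SYBR Green relative to untreated wells, using uninfected erythrocytes for background.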

[1] = 1 µM, MM + chorismate end-products (CM screening medium)
[2] = 5 µM, MM + chorismate end-products (CM screening medium)

Row | SMILES | growth inhibition [1] [%] | growth inhibition (1 µM, minimal medium (MM)) [%] | growth inhibition [2] [%] | growth inhibition (5 µM, minimal medium (MM)) [%]
1 | CC(C)(C)n1nc(-c2ccccc2)c2c(N)ncnc21 | 20.8 | 20.3 | 38.5 | < 0
2 | COc1ccccc1CNC(=O)c1cc(C2CC2)nc2c1cnn2C(C)C | 82.9 | 79.8 | 87.1 | 91.4
3 | O=C(OCc1ccccc1)N1CCC(c2cc(-c3ccncc3)c(-c3ccc(F)cc3)[nH]2)CC1 | 62.4 | 62.7 | 98.3 | 64.2
4 | Cc1[nH]c2ccccc2c1C(c1cccs1)N1CCN(C)CC1 (stereo not drawn) | 11.9 | 21.1 | 9.09 | 19.7
5 | COc1ccc(C(=N)N)cc1-c1cn(-c2ccc(C(=N)N)cc2)nn1 | 65.6 | 53.6 | 47.8 | 39.2
6 | CNc1snc(C)c1C(=O)NCCOc1ccc(OC)cc1 | 42.3 | < 0 | 42.9 | 34.9
7 | N=C(N)Nc1ccc(-c2ccc(-c3ccc(N=C(N)N)c(Cl)c3)o2)cc1Cl | 73.6 | > 100 | 97.4 | 88.2
8 | CS(=O)(=O)N1CCC(CCn2nc(Cc3cccc4ccccc34)c3c(N)ncnc32)CC1 | < 0 | 24.3 | 41.3 | < 0
9 | c1ccc(-c2cc(N3CCCCC3)c3ccccc3n2)nc1 | 3.57 | < 0 | 37.4 | 26.9
10 | CCN(CC)CCCN1CCN(C(=O)c2cccc(-c3noc(C(F)(F)F)n3)c2)CC1 | 86.3 | 84.9 | 95.3 | 87
11 | CC(Oc1cccc(Cl)c1)C(=O)Nc1ccc2oc(-c3ccncc3)nc2c1 (stereo not drawn) | < 0 | 2.28 | < 0 | 3.02
12 | CCN(CC)CCCCCCNc1cc(OC)cc2c(C)ccnc12 | 93.3 | 92.8 | 81.2 | 91.2
13 | COc1ccc(OC(C)C(=O)Nc2ccc(Cl)cc2C)cc1 (stereo not drawn) | 30 | 15.2 | < 0 | < 0
14 | Cc1ncc(-c2ccnc(Nc3ccc(S(C)(=O)=O)cc3)n2)n1C(C)C | 67 | 59.4 | 42.1 | 45.6
15 | COc1ccc(-c2nnc3ccc(-c4cccc(C(C)C)c4)cn23)cc1OC | 9.51 | 3.89 | 33.1 | < 0
16 | CC(Oc1ccccc1)C(=O)Nc1nc(-c2ccccn2)cs1 (stereo not drawn) | < 0 | 38.4 | 68.6 | 38.2
17 | Nc1nccc2ccc(Oc3ccncc3)cc12 | 73.9 | 64 | 68.2 | 60.1
18 | CNc1cc(C)nc(C2CN(C(=O)c3n[nH]c4ccccc34)CCO2)c1 (stereo not drawn) | 16.4 | 10.7 | 41.7 | 21.7
19 | Cc1ccc2oc(-c3cc(NC(=O)Cc4ccccc4)ccc3Cl)nc2c1 | < 0 | 6.84 | 26.4 | < 0
20 | COC(=O)C1=C(C)NC(C)=C(C(=O)OC(C)C)C1c1cccc2nonc12 (stereo not drawn) | 42 | 24.4 | 28.3 | 18.7
21 | CC(=O)NC[C@@H]1CN(c2ccc(N3CCOCC3)c(F)c2)C(=O)O1 | 18.8 | 11.7 | < 0 | < 0
22 | COc1cccc(-n2nnnc2S(C)(=O)=O)c1 | 19.7 | 29.5 | 35 | 8.78
23 | O=C(C(Cc1c[nH]c2ccccc12)NS(=O)(=O)c1ccc(Cl)cc1)N1CCCCC1 (stereo not drawn) | 58 | 56.9 | 96.8 | 88.7
24 | CC(=O)N1CCN(c2ccc(Oc3ccc(Cl)cc3O)cc2)CC1 | 48.6 | 13.5 | < 0 | < 0

Row | SMILES | growth inhibition [1] [%] | growth inhibition (1 µM, minimal medium (MM)) [%] | growth inhibition [2] [%] | growth inhibition (5 µM, minimal medium (MM)) [%]
25 | FC(F)(F)c1nnc2ccc(Cl)nn12 | 8.81 | 7.29 | < 0 | 8.78
26 | CNC(=O)C1Cc2c([nH]c3cc(Cl)ccc23)C2(CCN(CCc3ccccc3)CC2)N1 (stereo not drawn) | 87 | > 100 | 92.8 | 94.4
27 | Cc1nc(-c2ccccn2)nc(NCCc2ccc(S(C)(=O)=O)cc2)c1Cl | 32.5 | < 0 | 8.44 | < 0
28 | CCn1ncc2c(NC3CCOCC3)c(CNC(=O)c3ccnn3C)c(C)nc21 | 63.5 | > 100 | 92.6 | 91.4
29 | O=C(CCC1CCCCC1)Nc1cccc(-c2nnc(-c3ccco3)o2)c1 | 14.2 | 9.19 | < 0 | < 0
30 | Cc1noc(C)c1C(=O)N1CCCC(c2[nH]c3c(C)cccc3c2-c2ccncc2)C1 (stereo not drawn) | 97.7 | 95.3 | 92.6 | 92.4
31 | NCC(c1cccs1)S(=O)(=O)c1ccccc1 (stereo not drawn) | 36.2 | < 0 | < 0 | 4.01
32 | O=C1N(Cc2cc3ccccc3s2)CC2CN(Cc3ccccc3)CCN12 (stereo not drawn) | 97.5 | 98 | 96.5 | 94.8
33 | CNC1C(OC2C(OC3C(O)C(O)C(N=C(N)N)C(O)C3N=C(N)N)OC(C)C2(O)C=O)OC(CO)C(O)C1O (stereo not drawn) | 20.4 | 29.2 | < 0 | 8.51
34 | COc1cncc(-c2cncc(N3CCN(c4ccncc4)CC3)n2)c1 | > 100 | > 100 | 97.4 | 89.1
35 | CC(C)(C)C(=O)N(CCCCCCN1C[C@H](O)[C@@H](O)[C@H](O)[C@H]1CO)C1CCCCCC1 | 28.4 | < 0 | < 0 | < 0
36 | Cc1cc(Cl)c(S(=O)(=O)N2CCCC2)cc1OCC(=O)NC1CCCCC1 | 71.3 | 100 | 82.3 | 59.9
37 | CC(c1cc(Cl)cc(Cl)c1)N(C)c1ncc2c(N)nc(N)nc2n1 (stereo not drawn) | 54.9 | 91.6 | 53 | 77.7
38 | CNC(=O)c1cc(S(=O)(=O)N2CCN(c3ccccn3)CC2)cs1 | 98.3 | 96.6 | 90.2 | 90.9
39 | C[C@H](C(N)=O)N1CCCC[C@@H]1c1ccc(OCc2cccc(F)c2)cc1 | 45.1 | < 0 | 14.2 | 15.9
40 | Cc1cc(NC(=O)c2ccc(S(=O)(=O)N(Cc3ccccc3)C(C)C)cc2)no1 | 95.5 | > 100 | 99.8 | 93.1
41 | COc1ccc(S(=O)(=O)Nc2ccc(CN3CCN(C(=O)c4cccc(C#N)c4)CC3)cc2)cc1 | 0.529 | < 0 | 41.6 | 13.7
42 | CN1CCN(c2cc(-c3ccc(F)cc3)nc(-c3ccncc3)n2)CC1 | 79.9 | 95.3 | 92.9 | 96.5
43 | O=C1[C@@H](Oc2ccccc2)[C@@H](c2ccc(Cl)cc2)N1CCn1cnc2c(NCc3ccccc3)ncnc21 | < 0 | 22.4 | < 0 | 7.4
44 | CC(C)(C)CN1C(=O)C(c2ccccc2)(c2ccccc2)N=C1N | 45.9 | 45.7 | 57.1 | 34.9
45 | O=C(Nc1cnc2ccccc2c1)c1cccc(-n2cnnn2)c1 | 94.1 | 96.4 | 86.9 | 87.1
46 | CS(=O)(=O)c1ccccc1C(=O)N(Cc1ccccc1)c1ccccc1 | 35.9 | 7.57 | < 0 | < 0
47 | CCCCN(CCCC)c1c(C#N)cc(S(=O)(=O)Nc2ccccc2)cc1C#N | < 0 | < 0 | 39.9 | 35.7
